Results taken from the supplement of paper PMC6555819.

Tests used:
Assay in all cases: PBM binding z-score (relative to random genomic background probes); higher = stronger binding; sequences stand for … in GC…GCGATTGACAGCGTAGAATGAAGG
[1] = tested on: FXR:RXRa (NR concentration 270 nM, RXRa partner concentration 90 nM)
In short: (§1)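 On custom Agilent 4×180K arrays, double-stranded probes with 34-nt variable regions carried direct-repeat seeds, single-nucleotide variants, half-site ablations or random human genomic background. Ligand-free nuclear receptor dimers were applied for 1 h, and binding was read with antibodies against each partner (one per run). Binding z-scores come from regression-normalized fluorescence, with the random background probes as reference.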

[2] = tested on: LXRa:RXRa (NR concentration 270 nM, RXRa partner concentration 90 nM)
In short: as §1

[3] = tested on: LXRa homodimer (NR concentration 270 nM)
In short: as §1

[4] = tested on: LXRb:RXRa (NR concentration 270 nM, RXRa partner concentration 90 nM)
In short: as §1

[5] = tested on: LXRb homodimer (NR concentration 270 nM)
In short: as §1

[6] = tested on: PPARa:RXRa (NR concentration 270 nM, RXRa partner concentration 90 nM)
In short: as §1

[7] = tested on: PPARg:RXRa (NR concentration 180 nM, RXRa partner concentration 90 nM)
In short: as §1

[8] = tested on: PPARg:RXRa 270nM:90nM, anti-RXR (NR concentration 270 nM, RXRa partner concentration 90 nM)
In short: as §1

[9] = tested on: PPARg:RXRa 30nM:10nM, anti-RXR (NR concentration 30 nM, RXRa partner concentration 10 nM)
In short: as §1

[10] = tested on: PPARg:RXRa 90nM:30nM, anti-RXR (NR concentration 90 nM, RXRa partner concentration 30 nM)
In short: as §1

[11] = tested on: PPARg:RXRa DBDmut IVT, anti-RXR (DBD mutation: RXRa K156A/R161A, NR concentration 270 nM, RXRa partner concentration 90 nM)
In short: as §1

[12] = tested on: PPARg:RXRa IVT, anti-PPARg (NR concentration 270 nM, RXRa partner concentration 90 nM)
In short: as §1

[13] = tested on: PPARg DBDmut:RXRa IVT, anti-PPARg (DBD mutation: PPARg1 K132A/R137A, NR concentration 270 nM, RXRa partner concentration 90 nM)
In short: as §1

[14] = tested on: PPARg DBDmut IVT, anti-PPARg (DBD mutation: PPARg1 K132A/R137A, NR concentration 270 nM)
In short: as §1

[15] = tested on: PPARg homodimer (NR concentration 180 nM)
In short: as §1

[16] = tested on: PXR:RXRa (NR concentration 270 nM, RXRa partner concentration 90 nM)
In short: as §1

[17] = tested on: PXR homodimer (NR concentration 270 nM)
In short: as §1

[18] = tested on: RARa:RXR (NR concentration 270 nM, RXRa partner concentration 90 nM)
In short: as §1

[19] = tested on: RARa homodimer (NR concentration 270 nM)
In short: as §1

[20] = tested on: RARb:RXRa (NR concentration 270 nM, RXRa partner concentration 90 nM)
In short: as §1

| Sequence | PBM binding z-score [1] | PBM binding z-score [2] | PBM binding z-score [3] | PBM binding z-score [4] | PBM binding z-score [5] | PBM binding z-score [6] | PBM binding z-score [7] | PBM binding z-score [8] | PBM binding z-score [9] | PBM binding z-score [10] | PBM binding z-score [11] | PBM binding z-score [12] | PBM binding z-score [13] | PBM binding z-score [14] | PBM binding z-score [15] | PBM binding z-score [16] | PBM binding z-score [17] | PBM binding z-score [18] | PBM binding z-score [19] | PBM binding z-score [20] |
| --- | --- | --- | --- | --- | --- | --- | --- | --- | --- | --- | --- | --- | --- | --- | --- | --- | --- | --- | --- | --- |
| ACACGGAGGACAAAGGTCAGAGCTACGCCAGTGA | 4.18 | 4.33 | 1.74 | 3.36 | 0.366 | 5.18 | 7.55 | 7.26 | 5.39 | 7.07 | 0.363 | 3.8 | 0.472 | -0.253 | 3.82 | 3.92 | 0.625 | 4.81 | 1.1 | 4.58 |
| ATCTCTAGGTAAGACTCAGTTCAGTGTAGAACGC | 0.302 | 0.547 | 0.708 | 0.286 | 0.886 | 0.0925 | -0.0106 | 0.309 | 0.182 | 0.398 | 2.3 | 1.23 | 0.993 | 0.824 | 1.01 | 1.15 | 1.68 | 0.389 | 1.23 | 0.291 |
| CCTTACGGGACACTGACAGGTTATAGCATTTGGA | -0.0808 | -0.0885 | 0.186 | 0.0675 | -0.248 | -0.0851 | 0.499 | -0.397 | 0.123 | -0.284 | 0.975 | 0.149 | 0.162 | -0.682 | -0.0979 | -0.2 | 0.162 | -0.0303 | 0.647 | 0.42 |
| CCGACTGGGGCAAAGTTACCATAACGCACAGCCA | -0.19 | -0.516 | -0.498 | -0.362 | -0.945 | 1.6 | 4.27 | 5 | 3.18 | 4.86 | 3.71 | 3.42 | -0.241 | -0.589 | 0.229 | -0.542 | -0.263 | -0.168 | -0.168 | 0.462 |
| GCTTGTAGATCAAGGATAAGAAAGACTAAGCTAA | -0.495 | -1.03 | -0.557 | -0.935 | -0.998 | -0.619 | 0.375 | 0.179 | -0.00993 | -0.0632 | 0.345 | -0.0525 | -0.469 | -0.526 | -0.571 | -0.567 | -0.33 | -0.653 | -1.12 | -1.81 |
| GTACCAAGGTGCATAGGTCGTTGATGAGTAGGCG | 0.192 | 0.486 | 0.209 | -0.189 | -0.908 | 1.3 | 1.21 | 1.88 | 0.013 | 1.15 | -0.499 | 0.0785 | -0.485 | -0.265 | 0.243 | 0.269 | -0.124 | 1.1 | -0.294 | 0.748 |
| GTTGCTAGGTCAACTGATGGTCAGCTAAAGCTCG | 4.29 | 3.62 | 0.729 | 2.08 | 0.507 | 3.96 | 3.38 | 3.96 | 0.825 | 2.71 | 5.15 | 4.94 | 1.14 | -0.255 | 1.33 | 1.47 | -0.554 | 3.03 | -0.133 | 4.26 |
| TTACCAAGGTGAGCTGGGGTCGTTGATCCAACTC | 0.996 | 0.819 | -0.542 | 1.37 | -0.609 | 2.37 | 0.431 | 1.19 | -0.099 | 0.415 | 0.928 | 2.07 | -0.594 | -0.348 | 0.0514 | 4.52 | 0.268 | 2.72 | -0.868 | 1.55 |
| AGAACGAGGGCAATGAGTTGATATCACGGGTGGC | 0.383 | 0.334 | -0.363 | -0.00546 | -0.245 | 1.52 | 1.86 | 1.07 | 0.219 | 0.833 | 3.27 | 2.39 | 0.947 | -0.37 | 0.0848 | 1.68 | 4.4 | 0.557 | -0.0418 | 1.95 |
| CCTACTGCGCCAAAAAGGTCATTGATGCCGATAA | 4.02 | 4.8 | 4.24 | 4.54 | 1.52 | 4.78 | 1.47 | 3.17 | 1.18 | 2.45 | 0.459 | 1.48 | 0.19 | 0.294 | 4.51 | 4.87 | 3.21 | 5.58 | 3.23 | 4.05 |
| TCGAGTAGGTTACCAATGGGGCATTCACCTTTCT | 0.403 | 1.81 | -0.322 | 1.57 | -0.26 | 1.55 | 0.512 | 1.43 | 1.26 | 1.47 | 3.38 | 2.75 | 0.0374 | 0.508 | 0.0872 | 0.579 | -0.637 | 1.1 | -0.777 | 1.13 |
